{"source": "PubChem BioAssay AID624405", "about": "(Broad Institute, 2012)", "note": "The campaign covered roughly 1,900 compounds. About 250 (13%) were called active. About 4% were inconclusive and are not listed.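 How the source made its calls: active means fitted curve reaches 40% rescue activity at or below the top valid dose, in every test run; inconclusive means test runs disagree, some active and some inactive; inactive means every run misses the threshold or moves the wrong way.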 A selection follows. Entries with a potency or affinity are not part of this list."}
{"experiment": "rescue of simvastatin-induced ATP loss – cell-based, C2C12 myotubes, ATP luminescence, cherry pick, dose response (AID 624405);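 further: myotubes are challenged with simvastatin at 10 µM to lower ATP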", "details": "48 h, scaled: DMSO wells 0, geranylgeraniol wells 100; series mostly up to 19.5 µM"}
{"molecule": "N#Cc1ccc(Oc2ccc(/C=N/O)cn2)cc1", "outcome": "inactive"}
{"molecule": "COc1ccc(N2CCN(C(=O)COc3ccc4c(C)cc(=O)oc4c3C)CC2)cc1", "outcome": "inactive"}
{"molecule": "C[C@H]1CN([C@@H](C)CO)C(=O)c2cc(NS(=O)(=O)c3ccc(Cl)cc3)ccc2O[C@H]1CN(C)S(=O)(=O)c1cccs1", "outcome": "inactive"}
{"molecule": "C[C@@H]1CN([C@@H](C)CO)C(=O)c2cc(NC(=O)Nc3ccc(F)cc3)ccc2O[C@@H](C)CCCCO[C@@H]1CN(C)S(=O)(=O)c1cccs1", "outcome": "inactive"}
{"molecule": "COCCCn1cnc2c(c1=O)c1nc3ccccc3nc1n2-c1ccccc1", "outcome": "inactive"}
{"molecule": "C[C@@H]1CN([C@@H](C)CO)C(=O)Cc2cc(NC(=O)Cn3cnnn3)ccc2O[C@H]1CN(C)Cc1ccc(Oc2ccccc2)cc1", "outcome": "inactive"}
{"molecule": "COc1ccc(N2Nc3n[nH]c(N)c3N2)cc1", "outcome": "inactive"}
{"molecule": "C[C@@H]1CCCCO[C@H](CN(C)Cc2ccc(C(F)(F)F)cc2)[C@H](C)CN([C@@H](C)CO)C(=O)c2cc(NC(=O)c3ccncc3)ccc2O1", "outcome": "inactive"}
{"molecule": "O=C(NC1CCN(C(=O)NCc2ccccc2)CC1)c1ccco1", "outcome": "inactive"}
{"molecule": "COc1ccc(-c2cnc3c(c2)C(=O)N([C@H](C)CO)C[C@H](C)[C@H](CN(C)S(=O)(=O)c2ccc(C)cc2)O3)cc1", "outcome": "inactive"}
{"molecule": "Cc1noc(C)c1NC(=O)Nc1ccc2c(c1)CC(=O)N([C@H](C)CO)C[C@@H](C)[C@@H](CN(C)Cc1ccc(Cl)c(Cl)c1)O2", "outcome": "inactive"}
{"molecule": "O=CN1CCC(=O)N(Cc2ccccc2)c2ccccc21", "outcome": "inactive"}
{"molecule": "COc1cc(NC(=O)c2ccccc2)c(OC)cc1Cl", "outcome": "inactive"}
{"molecule": "Cc1cccc(NC(=O)c2ccc(OC3CSC3)cc2)c1", "outcome": "inactive"}
{"molecule": "COc1ccc(C2NC(C(=O)O)Cc3c2[nH]c2ccccc32)cc1OC", "note": "(stereo not drawn)", "outcome": "inactive"}
{"molecule": "O=C1C[C@@H]2c3c(cccc3CN1Cc1ccc(Br)cc1)C[C@@H](O)[C@H]2O", "outcome": "inactive"}
{"molecule": "O=C1C[C@@H]2c3c(cccc3CN1Cc1ccc(Cl)cc1)C[C@@H](O)[C@H]2O", "outcome": "inactive"}
{"molecule": "COc1ccc(CN2[C@H](CO)[C@H]3c4ccccc4N(C(=O)c4ccccc4)C[C@H]32)cc1", "outcome": "inactive"}
{"molecule": "O=C(CSc1nc2ccccc2[nH]1)Nc1ccc2c(c1)OCCO2", "outcome": "inactive"}
{"molecule": "CCOc1ccc(NC(=O)CN(Cc2ccccc2)S(C)(=O)=O)cc1", "outcome": "inactive"}
{"molecule": "Cc1cccc(Nc2nc(CC(=O)O)cs2)c1", "outcome": "inactive"}
{"molecule": "CCOC(=O)Cc1nnc(NC(=O)COc2ccc(OC)cc2)s1", "outcome": "inactive"}
{"molecule": "C[C@@H]1CN([C@H](C)CO)C(=O)c2cc(C3=CCCCC3)cnc2O[C@@H]1CN(C)C(=O)c1ccccn1", "outcome": "inactive"}
{"molecule": "C[C@H]1CN([C@@H](C)CO)C(=O)c2cc(NC(=O)Cc3cn(C)c4ccccc34)ccc2O[C@@H]1CN(C)S(=O)(=O)c1cccs1", "outcome": "inactive"}
{"molecule": "Cc1cc(C)nc(N2CCCC(C(=O)NCc3cccs3)C2)n1", "note": "(stereo not drawn)", "outcome": "inactive"}
{"molecule": "S=C(NCc1ccc(Cl)cc1)Nc1ccccc1", "outcome": "inactive"}
{"molecule": "COc1ccc(S(=O)(=O)Nc2ccc3c(c2)CC(=O)N([C@H](C)CO)C[C@H](C)[C@@H](CN(C)Cc2ccc(C(F)(F)F)cc2)O3)cc1", "outcome": "inactive"}
{"molecule": "Cn1c(-c2sc3cc(C(F)(F)F)cnc3c2-c2cccnc2)n[nH]c1=S", "outcome": "inactive"}
{"molecule": "CC1(C)CC(C(=O)Nc2nccs2)CCO1", "note": "(stereo not drawn)", "outcome": "inactive"}
{"molecule": "C[C@@H]1CN([C@@H](C)CO)C(=O)c2cc(NS(=O)(=O)c3cccs3)ccc2O[C@H]1CN(C)S(=O)(=O)c1ccc(Cl)cc1", "outcome": "inactive"}
{"molecule": "COc1ccc(OC)c(S(=O)(=O)Nc2ccccc2C)c1", "outcome": "inactive"}
{"molecule": "CCCOn1nnnc1-c1ccccc1", "outcome": "inactive"}
{"molecule": "C[C@@H]1CCCCO[C@H](CN(C)C(=O)Nc2cccc3ccccc23)[C@H](C)CN([C@@H](C)CO)C(=O)c2cc(NS(=O)(=O)c3ccc(Cl)cc3)ccc2O1", "outcome": "inactive"}
{"molecule": "CC1CCN(c2ncnc3c2cnn3Cc2ccc(Cl)cc2)CC1", "outcome": "inactive"}
{"molecule": "C[C@H]1CN([C@@H](C)CO)C(=O)c2cc(C3=CCCCC3)cnc2O[C@@H]1CN(C)Cc1ccccc1F", "outcome": "inactive"}
{"molecule": "COc1ccccc1OCCNC1CCCC1", "outcome": "inactive"}
{"molecule": "C[C@@H]1CN([C@H](C)CO)C(=O)Cc2cc(NS(=O)(=O)c3cn(C)cn3)ccc2O[C@@H]1CN(C)Cc1ccc(-c2ccccc2)cc1", "outcome": "inactive"}
{"molecule": "O=C(Cn1cnc2c(cnn2-c2ccccc2)c1=O)c1ccc(Cl)cc1", "outcome": "inactive"}
{"molecule": "CCOC(=O)c1nn(-c2cccc(Cl)c2)c(C)c1C(C)=O", "outcome": "inactive"}
{"molecule": "COc1ccc(NC(=O)Nc2cccc3c2O[C@@H](CN(C)C(=O)Nc2cccc4ccccc24)[C@@H](C)CN([C@H](C)CO)C3=O)cc1", "outcome": "inactive"}
{"molecule": "C[C@@H]1CN([C@@H](C)CO)C(=O)c2cc(N(C)C)ccc2O[C@H]1CN(C)Cc1ccc(-c2ccccc2)cc1", "outcome": "inactive"}
{"molecule": "Oc1ccccc1/C=N/c1c(-c2ccco2)nc2ccccn12", "outcome": "inactive"}
{"molecule": "CC(c1nc2ccccc2c(=O)[nH]1)N1CCN(C)CC1", "note": "(stereo not drawn)", "outcome": "inactive"}
{"molecule": "C[C@H]1CN([C@@H](C)CO)C(=O)c2cc(NS(=O)(=O)c3cccs3)ccc2O[C@H]1CN(C)Cc1ccc(Cl)c(Cl)c1", "outcome": "inactive"}
{"molecule": "O=C(Nc1ccc(S(=O)(=O)N2CCCCC2)cc1)c1ccco1", "outcome": "inactive"}
{"molecule": "O=C(NCc1ccco1)C1CCCN(S(=O)(=O)c2ccccc2)C1", "note": "(stereo not drawn)", "outcome": "inactive"}
{"molecule": "C[C@H]1CN([C@@H](C)CO)C(=O)c2cc(NC(=O)Cc3cn(C)c4ccccc34)ccc2O[C@@H]1CN(C)Cc1ccc(C(F)(F)F)cc1", "outcome": "inactive"}
{"molecule": "C[C@H](CO)N1C[C@H](C)[C@H](CN(C)Cc2ccc(C(=O)Nc3ccccc3N)cc2)Oc2ccc(NC(=O)Cn3cnnn3)cc2C1=O", "outcome": "inactive"}
{"molecule": "C[C@@H]1CN([C@H](C)CO)C(=O)c2cc(NC(=O)Cc3cn(C)c4ccccc34)ccc2O[C@H]1CN(C)Cc1ccc(-c2ccccc2)cc1", "outcome": "inactive"}
{"molecule": "CC(=O)N(C)c1ccc(OCC(O)COc2ccc(N(C)C(C)=O)cc2)cc1", "outcome": "inactive"}
{"molecule": "Cc1cccc(NC(=O)C2CCCN(S(=O)(=O)c3cccc4nsnc34)C2)n1", "note": "(stereo not drawn)", "outcome": "inactive"}
{"molecule": "CN(C(=O)c1ccc(NC(=O)Cc2ccc(NC(=O)C3CCN(C(=O)CCc4ccccc4)CC3)cc2)cc1)C1CC1", "outcome": "inactive"}
{"molecule": "CCCc1cc(Nc2c(C)n(C)n(-c3ccccc3)c2=O)n2c(nc3ccccc32)c1C#N", "outcome": "inactive"}
{"molecule": "Cc1ccc(S(=O)(=O)Nc2cccc3c2O[C@@H](CN(C)Cc2ccc(C(F)(F)F)cc2)[C@H](C)CN([C@H](C)CO)C3=O)cc1", "outcome": "inactive"}
{"molecule": "C[C@@H]1CCCCO[C@@H](CN(C)S(=O)(=O)c2ccc(Cl)cc2)[C@H](C)CN([C@H](C)CO)C(=O)c2cc(NS(C)(=O)=O)ccc2O1", "outcome": "inactive"}
{"molecule": "O=C(Nc1ccc(NC(=O)c2ccco2)nc1)c1ccccn1", "outcome": "inactive"}
{"molecule": "COc1ccc(NC(=O)Nc2ccc3c(c2)C(=O)N([C@@H](C)CO)C[C@@H](C)[C@H](CN(C)Cc2ccc(C(F)(F)F)cc2)OCCCC[C@H](C)O3)cc1", "outcome": "inactive"}
{"molecule": "O=C(NCC12CC3CC(CC(C3)C1)C2)c1nn2c(c1Cl)NC(c1ccco1)CC2C(F)(F)F", "note": "(stereo not drawn)", "outcome": "inactive"}
{"molecule": "COc1ccc(NC(=O)Nc2ccc3c(c2)C(=O)N([C@H](C)CO)C[C@H](C)[C@@H](CN(C)Cc2ccc(C(F)(F)F)cc2)OCCCC[C@@H](C)O3)cc1", "outcome": "inactive"}
{"molecule": "COc1ccc(NC(=O)N(C)C[C@H]2Oc3c(NC(=O)Nc4cccc5ccccc45)cccc3C(=O)N([C@H](C)CO)C[C@H]2C)cc1", "outcome": "inactive"}
{"molecule": "Cc1noc(C)c1S(=O)(=O)N(C)C[C@H]1Oc2ccc(NC(=O)Nc3cccc4ccccc34)cc2CC(=O)N([C@H](C)CO)C[C@@H]1C", "outcome": "inactive"}
{"molecule": "COc1ccccc1N1CCN(Cc2nc3ccsc3c(=O)[nH]2)CC1", "outcome": "inactive"}
{"molecule": "CN1CCN(C2=Cc3ccccc3Sc3cc(F)ccc32)CC1", "outcome": "inactive"}
{"molecule": "Cc1noc(C)c1S(=O)(=O)Nc1ccc2c(c1)CC(=O)N([C@H](C)CO)C[C@H](C)[C@@H](CN(C)Cc1ccc(Cl)c(Cl)c1)O2", "outcome": "inactive"}
{"molecule": "Cc1noc(C)c1S(=O)(=O)Nc1ccc2c(c1)CC(=O)N([C@@H](C)CO)C[C@@H](C)[C@H](CN(C)Cc1ccc(-c3ccccc3)cc1)O2", "outcome": "inactive"}
{"molecule": "Cc1noc(C)c1S(=O)(=O)Nc1ccc2c(c1)CC(=O)N([C@H](C)CO)C[C@@H](C)[C@@H](CN(C)Cc1ccc(C(F)(F)F)cc1)O2", "outcome": "inactive"}
{"molecule": "Cc1noc(C)c1S(=O)(=O)Nc1ccc2c(c1)CC(=O)N([C@@H](C)CO)C[C@H](C)[C@@H](CN(C)Cc1ccc(Cl)c(Cl)c1)O2", "outcome": "inactive"}
{"molecule": "Cc1noc(C)c1S(=O)(=O)Nc1ccc2c(c1)CC(=O)N([C@H](C)CO)C[C@@H](C)[C@@H](CN(C)Cc1ccc(Cl)c(Cl)c1)O2", "outcome": "inactive"}
{"molecule": "Cc1noc(C)c1S(=O)(=O)Nc1ccc2c(c1)CC(=O)N([C@H](C)CO)C[C@@H](C)[C@H](CN(C)Cc1ccc(Cl)c(Cl)c1)O2", "outcome": "inactive"}
{"molecule": "C/C=C/c1ccc2c(c1)O[C@@H](CN(C)C(=O)NC1CCCCC1)[C@@H](C)CN([C@@H](C)CO)S2(=O)=O", "outcome": "inactive"}
{"molecule": "O=C(O)CC(c1ccccc1)n1cccc1", "note": "(stereo not drawn)", "outcome": "inactive"}
{"molecule": "O=C(CN1CCN(C(=O)c2ccco2)CC1)Nc1cc(C(F)(F)F)ccc1Cl", "outcome": "inactive"}
{"molecule": "COc1ccc(NC(=O)Nc2ccc3c(c2)C(=O)N([C@H](C)CO)C[C@H](C)[C@H](CN(C)Cc2ccc(C(F)(F)F)cc2)OCCCC[C@@H](C)O3)cc1", "outcome": "inactive"}
{"molecule": "CCn1ncc(Br)c1C(=O)Nc1cc(C(=O)OC)ccc1C(=O)OC", "outcome": "inactive"}
{"molecule": "O=C(C[C@H]1CC[C@H]2[C@@H](COC[C@H](O)CN2Cc2ccc(Oc3ccccc3)cc2)O1)N1CCCCC1", "outcome": "inactive"}
{"molecule": "O=C(C[C@@H]1CC[C@@H]2[C@H](COC[C@H](O)CN2Cc2ccc(C(F)(F)F)cc2)O1)NCCc1ccccc1", "outcome": "inactive"}
{"molecule": "O=C(C[C@@H]1CC[C@H]2[C@@H](COC[C@@H](O)CN2Cc2ccc(Oc3ccccc3)cc2)O1)Nc1nccs1", "outcome": "inactive"}
{"molecule": "O=C(C[C@H]1CC[C@H]2[C@@H](COC[C@@H](O)CN2Cc2ccc(Oc3ccccc3)cc2)O1)N1CCCCC1", "outcome": "inactive"}
